In PubChem BioAssay AID1159580 (chemical genetic matrix, 2015):
Hit rate of the full screen: of about 5,500 compounds, about 2,000 (36%) were called active. About 18% were inconclusive and are not listed. Cut-off read from the data, not from the text of the source: active = normalized growth mostly below about 0.91 (no sharp cut-off); inconclusive = no clear call, values can overlap the other calls; inactive = mostly above about 0.92. The list shows a part of the results.

Assay: chemical genetic growth profiling, strain panel (AID 1159580);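 note: tested at 20 µM; growth read once vehicle control cultures reached saturation at 30 °C; 1 = growth at the plate median or of vehicle wells; lower values mean less growth of the strain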
Details: growth OD

Measured: normalized growth

NC(=O)NCC(N)C(=O)O (stereo not drawn)
inactive: S. cerevisiae deletion strains, locus YBR021W, strain FUR4, stronger effect = lower value 1.06 | S. cerevisiae deletion strains, locus YBR229C, strain ROT2, stronger effect = lower value 1.01 | S. cerevisiae deletion strains, locus YCL029C, strain bik1, stronger effect = lower value 0.988 | S. cerevisiae deletion strains, locus YDL035C, strain GPR1, stronger effect = lower value 1.04 | S. cerevisiae deletion strains, locus YDL074C, strain BRE1, stronger effect = lower value 1.03 | S. cerevisiae deletion strains, locus YDL101C, strain DUN1, stronger effect = lower value 1.02 | S. cerevisiae deletion strains, locus YDL134C, strain PPH21, stronger effect = lower value 1.03 | S. cerevisiae deletion strains, locus YDL185W, strain tfp1, stronger effect = lower value 0.989 | S. cerevisiae deletion strains, locus YDL192W, strain arf1, stronger effect = lower value 1 | S. cerevisiae deletion strains, locus YDR101C, strain arx1, stronger effect = lower value 0.975 | S. cerevisiae deletion strains, locus YDR162C, strain NBP2, stronger effect = lower value 1.04 | S. cerevisiae deletion strains, locus YDR318W, strain mcm21, stronger effect = lower value 0.999 | S. cerevisiae deletion strains, locus YDR388W, stronger effect = lower value 0.983 | S. cerevisiae deletion strains, locus YDR502C, strain sam2, stronger effect = lower value 0.984 | S. cerevisiae deletion strains, locus YEL061C, strain CIN8, stronger effect = lower value 1.01 | S. cerevisiae deletion strains, locus YER110C, stronger effect = lower value 0.978 | S. cerevisiae deletion strains, locus YER155C, strain BEM2, stronger effect = lower value 1.01 | S. cerevisiae deletion strains, locus YER167W, strain BCK2, stronger effect = lower value 1.02 | S. cerevisiae deletion strains, locus YGL078C, strain dbp3, stronger effect = lower value 0.995 | S. cerevisiae deletion strains, locus YGL086W, strain mad1, stronger effect = lower value 0.994 | S. cerevisiae deletion strains, locus YGL248W, strain PDE1, stronger effect = lower value 1.02 | S. cerevisiae deletion strains, locus YGR078C, strain PAC10, stronger effect = lower value 1.03 | S. cerevisiae deletion strains, locus YGR135W, strain pre9, stronger effect = lower value 0.995 | S. cerevisiae deletion strains, locus YGR252W, strain gcn5, stronger effect = lower value 0.987 | S. cerevisiae deletion strains, locus YHR030C, strain SLT2, stronger effect = lower value 1.01 | S. cerevisiae deletion strains, locus YHR079C, strain IRE1 (second series), stronger effect = lower value 0.983 | S. cerevisiae deletion strains, locus YHR094C, strain hxt1, stronger effect = lower value 0.975 | S. cerevisiae deletion strains, locus YHR129C, strain ARP1, stronger effect = lower value 1.02 | S. cerevisiae deletion strains, locus YHR200W, strain rpn10, stronger effect = lower value 0.986 | S. cerevisiae deletion strains, locus YIL066C, strain RNR3, stronger effect = lower value 1.03 | S. cerevisiae deletion strains, locus YIL073C, strain SPO22, stronger effect = lower value 1 | S. cerevisiae deletion strains, locus YIL125W, strain kgd1, stronger effect = lower value 0.991 | S. cerevisiae deletion strains, locus YIR030C, strain dcg1, stronger effect = lower value 0.996 | S. cerevisiae deletion strains, locus YJL095W, strain BCK1, stronger effect = lower value 1.03 | S. cerevisiae deletion strains, locus YJL134W, strain LCB3, stronger effect = lower value 1.01 | S. cerevisiae deletion strains, locus YJL168C, strain set2, stronger effect = lower value 0.989 | S. cerevisiae deletion strains, locus YJL187C, strain SWE1 (second series), stronger effect = lower value 1.02 | S. cerevisiae deletion strains, locus YJR043C, strain POL32, stronger effect = lower value 1.04 | S. cerevisiae deletion strains, locus YJR075W, strain HOC1, stronger effect = lower value 1.02 | S. cerevisiae deletion strains, locus YKL009W, strain mrt4, stronger effect = lower value 1 | S. cerevisiae deletion strains, locus YKL068W, stronger effect = lower value 0.997 | S. cerevisiae deletion strains, locus YKL085W, strain MDH1 (second series), stronger effect = lower value 1.01 | S. cerevisiae deletion strains, locus YKL085W, strain MDH1, stronger effect = lower value 1.01 | S. cerevisiae deletion strains, locus YKL190W, strain CNB1, stronger effect = lower value 1.01 | S. cerevisiae deletion strains, locus YKR001C, strain vps1, stronger effect = lower value 0.989 | S. cerevisiae deletion strains, locus YLR039C, strain RIC1, stronger effect = lower value 1.08 | S. cerevisiae deletion strains, locus YLR058C, strain SHM2, stronger effect = lower value 1.02 | S. cerevisiae deletion strains, locus YLR102C, strain apc9, stronger effect = lower value 0.987 | S. cerevisiae deletion strains, locus YLR262C, strain YPT6, stronger effect = lower value 1.1 | S. cerevisiae deletion strains, locus YLR268W, strain sec22, stronger effect = lower value 0.983 | S. cerevisiae deletion strains, locus YLR330W, strain CHS5, stronger effect = lower value 1.01 | S. cerevisiae deletion strains, locus YLR342W, strain FKS1 (second series), stronger effect = lower value 1.03 | S. cerevisiae deletion strains, locus YLR371W, strain rom2, stronger effect = lower value 0.981 | S. cerevisiae deletion strains, locus YLR418C, strain cdc73, stronger effect = lower value 0.982 | S. cerevisiae deletion strains, locus YML016C, strain PPZ1, stronger effect = lower value 1.01 | S. cerevisiae deletion strains, locus YML032C, strain rad52, stronger effect = lower value 0.995 | S. cerevisiae deletion strains, locus YML124C, strain tub3, stronger effect = lower value 0.981 | S. cerevisiae deletion strains, locus YMR078C, strain ctf18, stronger effect = lower value 0.971 | S. cerevisiae deletion strains, locus YMR223W, strain ubp8, stronger effect = lower value 0.99 | S. cerevisiae deletion strains, locus YMR307W, strain GAS1, stronger effect = lower value 1.14 | S. cerevisiae deletion strains, locus YNL067W, strain RPL9B, stronger effect = lower value 1.01 | S. cerevisiae deletion strains, locus YNL153C, strain GIM3, stronger effect = lower value 1.01 | S. cerevisiae deletion strains, locus YNL233W, strain BNI4, stronger effect = lower value 1.03 | S. cerevisiae deletion strains, locus YNL250W, strain rad50, stronger effect = lower value 1.01 | S. cerevisiae deletion strains, locus YNL271C, strain bni1, stronger effect = lower value 0.982 | S. cerevisiae deletion strains, locus YNL298W, strain CLA4, stronger effect = lower value 0.994 | S. cerevisiae deletion strains, locus YNL307C, strain MCK1, stronger effect = lower value 0.991 | S. cerevisiae deletion strains, locus YNL322C, strain KRE1, stronger effect = lower value 1.01 | S. cerevisiae deletion strains, locus YNR052C, strain pop2, stronger effect = lower value 0.991 | S. cerevisiae deletion strains, locus YOL012C, strain htz1 0.762 | S. cerevisiae deletion strains, locus YOL147C, strain pex11, stronger effect = lower value 0.985 | S. cerevisiae deletion strains, locus YOR061W, strain CKA2, stronger effect = lower value 1.02 | S. cerevisiae deletion strains, locus YOR069W, strain VPS5, stronger effect = lower value 1.01 | S. cerevisiae deletion strains, locus YOR136W, strain idh2, stronger effect = lower value 0.985 | S. cerevisiae deletion strains, locus YOR144C, strain elg1, stronger effect = lower value 0.984 | S. cerevisiae deletion strains, locus YOR184W, strain ser1, stronger effect = lower value 0.989 | S. cerevisiae deletion strains, locus YOR316C, strain cot1, stronger effect = lower value 0.983 | S. cerevisiae deletion strains, locus YPR119W, strain clb2, stronger effect = lower value 0.987 | S. cerevisiae deletion strains, locus YPR141C, strain kar3, stronger effect = lower value 0.995 | S. cerevisiae deletion strains, locus YPR163C, strain tif3, stronger effect = lower value 0.985 | S. cerevisiae deletion strains, locus YPR167C, strain met16, stronger effect = lower value 0.989 | S. cerevisiae deletion strains, strain wtn01, stronger effect = lower value 0.989 | S. cerevisiae strains, strain wild type, stronger effect = lower value 1.02
